Results reported in PubChem BioAssay (NCI).
This is part of a sample that, as a whole, favours compounds with a hit. Of some 83,000 tested, about 20% had one in any assay.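 Plates (96-well) were seeded with cells, treated with compound at one concentration, and incubated for 48 hours before percent growth was determined.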 Values without a mark were called inactive. Activity calls are given as the source filed them. The calls were made as follows: active = growth percent below 10; inactive = the rest.

What was measured:
Experiment in all cases: NCI-60 one-dose screen, 48 h (100 = growth as untreated, 0 = no growth, -100 = all killed)
Settings in all cases: 10 µM unless noted
DU-145 prostate = system: DU-145 prostate
K-562 leukemia = system: K-562 leukemia
MALME-3M melanoma = system: MALME-3M melanoma
MDA-MB-231 breast = system: MDA-MB-231 breast
RXF 393 renal = system: RXF 393 renal
SF-268 CNS = system: SF-268 CNS
SF-295 CNS = system: SF-295 CNS
SF-539 CNS = system: SF-539 CNS
UACC-257 melanoma = system: UACC-257 melanoma
M14 melanoma = system: M14 melanoma

Structure (SMILES)	growth (DU-145 prostate)	growth (K-562 leukemia)	growth (MALME-3M melanoma)	growth (MDA-MB-231 breast)	growth (RXF 393 renal)	growth (SF-268 CNS)	growth (SF-295 CNS)	growth (SF-539 CNS)	growth (UACC-257 melanoma)	growth (M14 melanoma)
CCOc1ccc(N=C(C)Nc2ccc(OCC)cc2)cc1	114%	99.6%	117%	118%	113%	88.8%	107%	118%	104%	101%
Nc1c(Cl)cccc1[N+](=O)[O-]	111%	101%	96.7%	99.3%	115%	105%	107%	108%	108%	108%
O=C(c1ccc(F)c(F)c1Nc1ccc(I)cc1F)N1CC(O)([C@@H]2CCCCN2)C1	46.3%	-26.8% (active)	-21.8% (active)	0.9% (active)	-32.3% (active)	44.6%	54.9%	29.2%	-10.8% (active)	-30.6% (active)
C=CC(=O)N1CCC[C@H](n2c(=O)n(-c3ccc(Oc4ccccc4)cc3)c3c(N)ncnc32)C1	62.4%	66.7%	98.2%	99.6%	84.8%	71.6%	98.4%	104%	62.9%	84.1%
Cc1c(CN2CCN(C(=O)[C@H](C)O)CC2)sc2c(N3CCOCC3)nc(-c3cnc(N)nc3)nc12	8.38% (active)	17.6%	-52.3% (active)	7.09% (active)	-40.1% (active)	12.1%	-45% (active)	-47.5% (active)	-34.3% (active)	-21.4% (active)
c1cn2cc(-c3ccc4cn[nH]c4c3)nc(Nc3ccc(N4CCOCC4)cc3)c2n1	53.3%	65.9%	74.8%	55.1%	12.4%	34.9%	66.4%	46.9%	62.6%	55.1%
C[C@H]1Oc2cc(cnc2N)-c2c(nn(C)c2C#N)CN(C)C(=O)c2ccc(F)cc21	91.9%	79.4%	95.6%	69.7%	85.5%	73.1%	85.9%	96.4%	58.5%	71.9%
Cc1cc(NCC(=O)Nc2ccc(-c3nc4ccccc4s3)cc2)no1	95.9%	83%	89.5%	108%	105%	87.4%	96.4%	105%	99.7%	106%
C[C@@H](Nc1cc(F)cc(F)c1)c1cc(C(=O)N(C)C)cc2c(=O)cc(N3CCOCC3)oc12	68.2%	87.6%	68.9%	82.4%	-16.4% (active)	56.8%	14.8%	24.1%	35.2%	69.2%
C=CC(=O)Nc1cc2c(Nc3ccc(F)c(Cl)c3)ncnc2cc1C#CC(C)(C)N1CCN(C)CC1	-98.9% (active)	-30.7% (active)	-85.3% (active)	-90.1% (active)	-98.6% (active)	-94.3% (active)	-97.4% (active)	-100% (active)	-86.2% (active)	-90% (active)
CCn1c(-c2nonc2N)nc2c(C#CC(C)(C)O)ncc(OC[C@H]3CCCNC3)c21	64.4%	38.8%	84.2%	84.2%	5.93% (active)	81%	41.4%	27.1%	130%	71%
CCN1CCN(Cc2ccc(Cc3ncc(F)c(-c4cc(F)c5nc(C)n(C(C)C)c5c4)n3)nc2)CC1	60.4%	-29.2% (active)	65.9%	53.4%	-28.2% (active)	54.4%	64.9%	59.8%	52.8%	45.2%
O=C(NOC[C@H](O)CO)c1ccc(F)c(F)c1Nc1ccc(I)cc1F	58.7%	29.2%	-11.7% (active)	20.9%	2.18% (active)	60.1%	75%	64.2%	-26.8% (active)	3.66% (active)
